The structures appear in SMILES notation. Unmarked numbers belong to inactive results. Activity calls are given as the source filed them.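 Rule for the calls: active = inhibition at or above 50% relative to wild type and mutant plate controls; inactive = inhibition below 50%.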

The assay is described as follows: inhibitors of Chlamydomonas gravitaxis, primary screen, whole organism, Chlamydomonas reinhardtii, WT vs cilia-less mutant, absorbance, 96-well (AID 463189).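 Note: 0% = wild type cc124 cells in DMSO and 100% = ciliumless bld1 mutant cells.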 Particulars: OD600 absorbance, 2 days, at 10 µM, active compounds read high.
For `NC1CONC1=O` (centres undefined), the inhibition (usually the relative decrease from the control value, in per cent) is 8.19%. As for `CCn1c(=O)c2[nH]c(-c3ccccc3)nc2n(CC)c1=O`, the figure is -1.12%; as for `O=C1NC(=O)C(c2ccccc2[N+](=O)[O-])=C1Nc1ccc(O)c(Cl)c1`, 1.1%; as for `N[C@H](C(=O)O)c1cc(O)cc(O)c1`, -2.67%. `CC[C@@H]1Cc2cc(O)ccc2C2=C1c1ccc(O)cc1C[C@H]2CC`: the inhibition was 0.094%. As for `CC(C)c1ccc2c(c1)c(SC(C)(C)C)c(CC(C)(C)C(=O)O)n2Cc1ccc(Cl)cc1`, the figure is 9.82%; as for `C[N+]1(CCCCC[N+]2(C)CCCC2)CCCC1`, -4.7%; as for `Cc1cc(O)c2c(c1)C(=O)c1cc(O)cc(O)c1C2=O`, -10.7%. Next, `Nc1c2c(nc3ccccc13)CCCC2O` (centres undefined): 2%; `Cc1[nH]c(=O)c(C#N)cc1-c1ccncc1`: 8.79%; `Nc1nc(SCc2ccc([N+](=O)[O-])cc2)c2ncn([C@@H]3O[C@H](CO)[C@H](O)C3O)c2n1` (some centres undefined): -2.89%. As for `N[C@@H](CS(=O)O)C(=O)O`, the figure is 7.29%; as for `NC(N)=NCCSSCCN=C(N)N`, -8.7%. `O=C1NC(O)=NC1(c1ccccc1)c1ccccc1`: the inhibition was -1.32%. `CC(C(=O)O)c1ccc(CC2CCCC2=O)cc1` (centres undefined): the inhibition was -6.18%. As for `N=c1ccn2c(n1)OC1[C@@H](O)[C@@H](CO)O[C@H]12` (some centres undefined), the figure is -5.06%.

Take `OCC1O[C@H](O)C(Cl)C(O)C1O` (some centres undefined): the inhibition is 4.68%. For the molecule `CC1CC2C3CCC4=CC(=O)C=C[C@]4(C)[C@@]3(F)[C@@H](O)C[C@]2(C)[C@@]1(O)C(=O)CO` (some centres undefined), the inhibition was 5.99%. Next, `Cc1ccccc1CNc1ncnc2c1ncn2C1OC(CO)C(O)C1O` (centres undefined): -2.9%; `COc1cccc2c1[C@@H]1CN(CCCCn3c(=O)[nH]c4c(sc5ncc(-c6ccccc6)nc54)c3=O)C[C@@H]1CO2`: 4.24%; `O=C1CCC(c2ccc(-n3ccnc3)cc2)=NN1`: -5.18%. As for `NO`, the figure is -14.1%; as for `Cc1c(C)c2c(c(C)c1O)CCC(C)(CN1CCN(c3cc(N4CCCC4)nc(N4CCCC4)n3)CC1)O2` (centres undefined), 6.96%. Consider `CN(C)c1ccc(/C=C2\C(=O)Nc3ccccc32)cc1`, for which the inhibition is 4.05%.

As to `CCCCCCCCCCCCCCCCOCC(COCC(F)(F)F)OP(=O)(O)OCO` (centres undefined), the inhibition is 6.55%. For `O=C(O)/C=C/C(O)c1ccc(Cl)cc1` (centres undefined), the inhibition was -3.97%.

Take `CCCC(CCC)C(=O)O`: the inhibition was 2.56%.

For `CN/C(=C\[N+](=O)[O-])NCCSCc1ccc(CN(C)C)o1`, the inhibition was 1.86%. Next, `O=c1c(-c2ccc(O)cc2)coc2cc(O)ccc12`: -7.57%; `NCCS(=O)O`: 4.12%. As for `Nc1nc(OCc2ccccc2)c2[nH]cnc2n1`, the figure is 0.83%; as for `O=C(O)CCCC[C@@H]1CCSS1`, 4.4%. As for `C[C@@H](CN1CCC(Cc2ccccc2)CC1)[C@@H](O)c1ccc(O)cc1`, the figure is 10.4%; as for `COc1cc2c(c(OC)c1OC)-c1ccc(OC)c(=O)cc1[C@@H](NC(C)=O)CC2`, 4.38%; as for `c1ccc2nc(C3=NCCN3)ccc2c1`, 108% (active). Turning to `CC[N+](CC)(CC)CC(=O)Nc1c(C)cccc1C`, the inhibition is 6.77%. As for `CC(N)=NCCCC[C@@H](N)C(=O)O`, the figure is 7.31%; as for `CCCOc1ccccc1-c1nc2n[nH]nc2c(=O)[nH]1`, -8.54%; as for `C#CC(N)CCC(=O)O` (centres undefined), -0.038%.

These data come from PubChem BioAssay.
